Measured values published in the supplement of paper PMC10127200.
Counter-ions that a name gives are not always drawn.

System: OVCAR4
Test: Euclidean distance of Cell Painting phenotypic profile (signed KS, 77 features) to DMSO centroid (dimensionless distance); 5 or 10 uM (library dependent); higher = stronger phenotypic change vs DMSO (phenoactivity)
Settings: 48 h
Summary of the method: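 Five cancer lines, together with a healthy fibroblast line, received library compounds for 48 h at a library-dependent 10 or 5 uM and 0.1% DMSO final. Harmony then derived 77 features from confocal 20X images (9 fields/well) of the stained cells, scoring each as a signed Kolmogorov-Smirnov statistic against same-plate vehicle wells. After plate-position correction, correlation weighting and replicate averaging at the top dose, phenoactivity was taken as each profile's Euclidean distance to the median vehicle profile.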

Compared with `CC(C)N(CCC(=O)c1ccc2ccccc2c1)Cc1ccccc1`, `CC(C)Oc1ccc2c(=O)c(-c3ccccc3)coc2c1` [Ipriflavone (Osteofix)] is higher in Euclidean distance: 0.928 for the first, 2.28 for the second.

First: O=C1CCCC(=O)C1C(=O)c1ccc(C(F)(F)F)cc1[N+](=O)[O-] [Nitisinone]
Second: OCCN1CCN(CCCN2c3ccccc3Sc3ccc(C(F)(F)F)cc32)CC1 [Fluphenazine dihydrochloride]
The Euclidean distance of the first is lower: 1.09 for the first, 1.77 for the second.

Compared with `CCOC(=O)C1=C(C)NC(C)=C(C(=O)OC)C1c1cccc([N+](=O)[O-])c1` (centres undefined) [Nitrendipine], `CCCN1CCCC[C@H]1C(=O)Nc1c(C)cccc1C` [Ropivacaine] is higher in Euclidean distance: 0.934 for the first, 1.31 for the second.

First: C/C(=C\C(=O)OCCCCCCCCC(=O)O)C[C@@H]1OC[C@H](C[C@@H]2O[C@H]2[C@@H](C)[C@H](C)O)[C@@H](O)[C@H]1O [Mupirocin calcium]
Second: CC(=O)[C@H]1CC[C@H]2[C@@H]3CC=C4C[C@@H](O)CC[C@]4(C)[C@H]3CC[C@]12C [Pregnenolone]
The Euclidean distance of the first is higher: 1.26 for the first, 1.03 for the second.

Going from `CN[C@@H](C)C(=O)N[C@H]1CN(C(=O)CC(C)C)CC[C@H]2CC[C@@H](C(=O)NC(c3ccccc3)c3ccccc3)N2C1=O` to `O=C(Nc1ccccc1)OCC(CN1CCCCC1)OC(=O)Nc1ccccc1` (centres undefined) [Diperodon HCl], the Euclidean distance rises from 1.24 to 1.64.

Going from `C[C@H]1COc2c(N3CCN(C)CC3)c(F)cc3c(=O)c(C(=O)O)cn1c23` [Levofloxacin hydrate] to `COc1ccccc1N1CCN(CCCNc2cc(=O)n(C)c(=O)n2C)CC1` [Urapidil HCl], the Euclidean distance falls from 1.57 to 0.898.

Compared with `CC(C)CC(N)=O` [Isovaleramide], `Cc1cnc(-c2cc(N3CCN(C(=O)CCS(C)(=O)=O)CC3)ncc2Cl)c(C)c1` is lower in Euclidean distance: 1.81 for the first, 1.03 for the second.
